# According to PubChem BioAssay (NCATS):
# Several values for one entry are separate records, joined by “and”; a condition that tells them apart may be missing. Equal values may be shown once. Inconclusive results are not listed. Activity calls are given as the source filed them. Unless noted, no rule for the calls is given here. Peptide text beside a SMILES is read from it.
# Tests used:
# [1] = qHTS assay for small molecule agonists of the antioxidant response element (ARE) signaling pathway measured by Nrf2-dependant transcriptional activity (AID 720636; active = well fitted curve in the direction sought with a large enough effect in the repeat runs; an effect the other way counts as inactive or inconclusive; also: % of control where 0% means no effect)
# Procedure, shortened: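 ARE-luc HepG2 cells carrying an Nrf2-responsive luciferase reporter, in medium with 1% dialyzed FBS, exposed to compound for 16 hr at 37 C, 5% CO2. Luminescence read 30 min after ONE-Glo addition.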
# [2] = qHTS assay for small molecule antagonists of the retinoid-related orphan receptor gamma (ROR-gamma) signaling pathway - cell viability counter screen (AID 720652; active = well fitted curve in the direction sought with a large enough effect in the repeat runs; an effect the other way counts as inactive or inconclusive;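 also: compound exposure lasted 16 hr before ATP read; % is scaled to controls: 0 for no effect and ±100 for the full control effect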)
# Procedure, shortened: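 Luminescence from CellTiter-Glo after 30 min at room temperature reported cellular ATP as the cytotoxicity measure. Cells were the CHO reporter line with doxycycline-induced ROR-gamma expression, exposed to compound for 16 hr at 37 C.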
# [3] = qHTS assay for small molecule agonists of the antioxidant response element (ARE) signaling pathway measured by Nrf2-dependant transcriptional activity - cell viability counter screen (AID 720653; active = well fitted curve in the direction sought with a large enough effect in the repeat runs; an effect the other way counts as inactive or inconclusive; also: % is scaled to controls: 0 for no effect and ±100 for the full control effect); conditions: ARE-bla HepG2 viability, CellTiter-Glo ATP luminescence, 16 h; max response: stronger effect = lower value
# Procedure, shortened: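 ARE-bla HepG2 cells treated with compounds for 16 h at 37C; this counter screen measures viability as intracellular ATP by CellTiter-Glo luminescence after 30 min at room temperature.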
# [4] = qHTS Assay for Identifying Gametocytocidal Compounds (AID 743244; active = well fitted curve in the direction sought with a large enough effect; an effect the other way counts as inactive or inconclusive;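 also: % is scaled to controls: 0 for no effect and ±100 for the full control effect; actives lower the fluorescent signal which means gametocytes are killed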); conditions: P. falciparum 3D7 stage III-V gametocytes, alamarBlue, 72 h; max response: stronger effect = lower value
# Procedure, shortened: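 Stage III-V P. falciparum 3D7 gametocytes, 20,000 per well, were exposed to compounds for 72 h at 37C, 5% CO2. AlamarBlue was then added for 24 h and viability was read as fluorescence at Ex 525/Em 598 nm.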
# [5] = qHTS assay for cell viability of HEK293 cells (AID 743288; active = well fitted curve in the direction sought with a large enough effect; an effect the other way counts as inactive or inconclusive; also: % is scaled to controls: 0 for no effect and ±100 for the full control effect; nearly all actives have a fitted effect of over 50% in size); conditions: ATP luminescence (CellTiter-Glo), 18 h; max response: stronger effect = lower value
# Procedure, shortened: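 Parental HEK293 cells were seeded at 2,000 cells/well, rested at least 5 h at 37 C, then exposed to compounds in DMSO for 18 h at 37 C. Viability was read as ATP-dependent luciferase luminescence after 30 min at room temperature.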
# [6] = qHTS assay for cell viability of the p53RE-bla HCT-116 cell line (AID 743292; active = well fitted curve in the direction sought with a large enough effect; an effect the other way counts as inactive or inconclusive; also: % is scaled to controls: 0 for no effect and ±100 for the full control effect; nearly all actives have a fitted effect of over 55% in size)
# Procedure, shortened: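 CellSensor p53RE-bla HCT-116 cells (4,000/well) pre-incubated 5 h at 37 C, then exposed to compounds in DMSO for 16 h at 37 C. Viability read as ATP content by CellTiter-Glo luminescence after 30 min at room temperature.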
# [7] = qHTS profiling of the MIPE4 collection as inhibitors of Plasmodium falciparum (3D7) proliferation (AID 743344);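 also: scaled between DMSO vehicle wells and 0.29 µM artemisinin as full inhibition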; conditions: P. falciparum 3D7 in erythrocytes, SYBR Green DNA fluorescence, 72 h; at 28.5 µM (top of the series) unless noted
# Procedure, shortened: (§1)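 Erythrocytes infected with P. falciparum (0.3% parasitemia, 2.5% hematocrit) incubated with compounds 72 h at 37 C, 5% CO2. Lysis with saponin/Triton buffer containing SYBR Green I, overnight at room temperature in the dark; DNA fluorescence (485/535 nm) normalised to 0.29 uM artemisinin and DMSO.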
# [8] = qHTS profiling of the MIPE4 collection as inhibitors of Plasmodium falciparum (DD2) proliferation (AID 743345); conditions: P. falciparum Dd2 in erythrocytes, SYBR Green DNA, 72 h; at 28.5 µM (top of the series) unless noted
# Procedure, shortened: as §1
# [9] = qHTS profiling of the MIPE4 collection as inhibitors of Plasmodium falciparum (HB3) proliferation (AID 743347);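 also: plate controls were DMSO vehicle wells for no effect and artemisinin wells for full effect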; conditions: P. falciparum HB3 in erythrocytes, SYBR Green DNA, 72 h; at 28.5 µM (top of the series) unless noted
# Procedure, shortened: as §1
# [10] = High-throughput drug toxicity screening in the BPDCN cell line Gen2.2 (AID 1224824); conditions: Gen2.2 BPDCN cells; at 45.8 µM (top of the series) unless noted;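 also: cells exposed to compounds for 48 h before reading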
# Procedure, shortened: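 Gen2.2 cells (500/well) in phenol red-free RPMI with 10% FBS were exposed to compounds for 48 h at 37 °C, 5% CO2. Viability was read by CellTiter-Glo luminescence and normalized to DMSO (100%) and 9.2 uM bortezomib (0%).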
# [11] = qHTS profiling of the MIPE4 collection as inhibitors of Plasmodium falciparum (DD2) proliferation (Rep 2) (AID 743346); conditions: P. falciparum Dd2 in erythrocytes, SYBR Green DNA, 72 h; at 28.5 µM (top of the series) unless noted
# Procedure, shortened: as §1
# [12] = qHTS for compounds that reverse cellular toxicity of Amyloid beta (A-beta) peptide in yeast: LOPAC Validation Assay (AID 720559; active = well fitted curve in the direction sought with a large enough effect; an effect the other way counts as inactive or inconclusive;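 also: plate controls were DMSO for no effect and equimolar ferric chloride plus clioquinol rescue for full effect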)
# Procedure, shortened: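 Yeast cells expressing toxic A-beta were combined with pinned compounds in growth medium and incubated 48 hr at 30 C. Growth was read as absorbance at 600 nm and normalized to DMSO and to an equimolar FeCl3/clioquinol positive control.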
# [13] = qHTS for Activators of Parkin Expression: LOPAC Validation Assay (FLuc Reporter) (AID 720573; active = well fitted curve in the direction sought with a large enough effect; an effect the other way counts as inactive or inconclusive;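 also: 0% = DMSO and 100% = positive control compounds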)
# Procedure, shortened: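 Neuronal cell line stably carrying FLuc/NLuc coincidence reporter under Parkin promoter; cells plated 24 h, then compounds added in 7-point dose response for 24 h at 37 C. FLuc luminescence read; normalized to DMSO and positive control (100%).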
# [14] = target: T1, Hexokinase-4 (Homo sapiens) + Glucokinase regulatory protein (Homo sapiens) (UniProt P35557+Q14397); test: qHTS assay for inhibitors of recombinant human GCK-GKRP interaction: Diaphorase-coupled assay (AID 743205; active = well fitted curve in the direction sought with a large enough effect; an effect the other way counts as inactive or inconclusive)
# T1 sequence (P35557 whole entry, looked up): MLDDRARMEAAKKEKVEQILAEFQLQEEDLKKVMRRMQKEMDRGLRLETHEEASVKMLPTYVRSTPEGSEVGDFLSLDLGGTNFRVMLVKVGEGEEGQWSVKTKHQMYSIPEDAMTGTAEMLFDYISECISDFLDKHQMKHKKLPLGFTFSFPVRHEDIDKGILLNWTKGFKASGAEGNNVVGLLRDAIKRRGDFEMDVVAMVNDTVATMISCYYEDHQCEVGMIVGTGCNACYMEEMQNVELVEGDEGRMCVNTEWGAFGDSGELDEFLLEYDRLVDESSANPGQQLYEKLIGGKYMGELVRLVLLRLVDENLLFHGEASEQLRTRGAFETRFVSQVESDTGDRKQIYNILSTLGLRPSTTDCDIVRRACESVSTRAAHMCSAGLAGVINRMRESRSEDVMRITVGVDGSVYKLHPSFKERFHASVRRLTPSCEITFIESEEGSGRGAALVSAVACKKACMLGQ
# T1 sequence (Q14397 whole entry, looked up): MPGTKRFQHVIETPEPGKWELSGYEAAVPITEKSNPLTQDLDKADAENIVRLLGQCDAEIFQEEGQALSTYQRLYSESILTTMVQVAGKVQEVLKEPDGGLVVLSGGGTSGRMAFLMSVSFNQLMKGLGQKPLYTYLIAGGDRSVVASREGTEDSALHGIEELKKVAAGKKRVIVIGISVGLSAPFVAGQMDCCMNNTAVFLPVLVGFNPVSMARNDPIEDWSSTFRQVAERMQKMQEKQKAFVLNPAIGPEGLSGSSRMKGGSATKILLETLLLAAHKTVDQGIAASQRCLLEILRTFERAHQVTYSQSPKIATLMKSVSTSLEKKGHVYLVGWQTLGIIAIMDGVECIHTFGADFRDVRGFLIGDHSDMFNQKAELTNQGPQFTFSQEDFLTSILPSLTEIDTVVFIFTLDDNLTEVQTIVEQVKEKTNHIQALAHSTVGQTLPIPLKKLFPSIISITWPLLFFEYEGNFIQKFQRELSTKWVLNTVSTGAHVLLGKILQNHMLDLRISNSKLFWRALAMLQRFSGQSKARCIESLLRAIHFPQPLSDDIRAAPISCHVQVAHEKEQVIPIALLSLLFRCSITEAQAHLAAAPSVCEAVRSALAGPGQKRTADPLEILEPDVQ
# Procedure, shortened: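 GST-GCK (10 nM) with FLAG-GKRP (10 nM), 5 mM glucose and 0.4 mM ATP in pH 7.6 Hepes; compounds preincubated 20 min with substrate. G6PDH/diaphorase coupling converts resazurin to resorufin, read kinetically (ex 525/em 590 nm) for 30 min.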
# [15] = target: T1, Hexokinase-4 (Homo sapiens) + Glucokinase regulatory protein (Homo sapiens); test: qHTS assay for inhibitors of recombinant human GCK-GKRP interaction: HTRF assay (AID 743207; active = well fitted curve in the direction sought with a large enough effect; an effect the other way counts as inactive or inconclusive;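 also: 0% = DMSO with GCK present and -100% = DMSO wells lacking GCK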)
# Procedure, shortened: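 GST-GCK and FLAG-GKRP (5 nM each) were combined with 2 uM S6P in pH 7.1 Hepes/MgCl2/KCl/DTT buffer, then compound and anti-FLAG XL665/anti-GST K antibodies were added. After 60 min at room temperature, HTRF 665/615 nm emission was read.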
compound,measurement,setting,value
Cc1ccc(C)c(OCCCC(C)(C)C(=O)O)c1,Potency,[1],inactive
same,outcome,[2],inactive
same,max response,[3],-1.19% (inactive) and -0.256% (inactive)
same,max response,[4],17.4% (inactive)
same,max response,[5],-0.77% (inactive) and -7.02% (inactive)
same,Potency,[6],inactive
same,"parasite growth, % of DMSO control",[7],5.29%
same,"parasite growth remaining, % of DMSO control (lower = more inhibition)",[8],47.3%
same,"growth, % of control",[9],3.44%
same,"cell viability, % of control (lower = more cytotoxic)",[10],120%
CN(c1nccc(=O)[nH]1)C1CCN(c2nc3ccccc3n2Cc2ccc(F)cc2)CC1,max response,[4],6.96% (inactive)
same,"parasite growth, % of DMSO control",[7],23.2%
same,"parasite growth remaining, % of DMSO control (lower = more inhibition)",[8],81.9%
same,"parasite growth, % of control (lower = inhibition)",[11],23.1%
same,"growth, % of control",[9],17.5%
same,"cell viability, % of control (lower = more cytotoxic)",[10],107%
Cc1nc(-c2ccc(OCC(C)C)c(C#N)c2)sc1C(=O)O,max response,[4],55.3% (inactive)
same,"parasite growth, % of DMSO control",[7],64.2%
same,"parasite growth remaining, % of DMSO control (lower = more inhibition)",[8],91.7%
same,"parasite growth, % of control (lower = inhibition)",[11],43.1%
same,"growth, % of control",[9],62%
same,"cell viability, % of control (lower = more cytotoxic)",[10],41.7%
Cn1c(NCCN(CCO)CCCc2ccc([N+](=O)[O-])cc2)cc(=O)n(C)c1=O,max response,[4],4.58% (inactive)
same,"parasite growth, % of DMSO control",[7],5.83%
same,"parasite growth remaining, % of DMSO control (lower = more inhibition)",[8],76.1%
same,"parasite growth, % of control (lower = inhibition)",[11],7.33%
same,"growth, % of control",[9],9.64%
same,"cell viability, % of control (lower = more cytotoxic)",[10],108%
O=C(O)c1cn(-c2ccc(F)cc2)c2cc(N3CCNCC3)c(F)cc2c1=O,max response,[4],2.27% (inactive)
same,"parasite growth, % of DMSO control",[7],92.9%
same,"parasite growth remaining, % of DMSO control (lower = more inhibition)",[8],67.2%
same,"parasite growth, % of control (lower = inhibition)",[11],50.7%
same,"growth, % of control",[9],208%
same,"cell viability, % of control (lower = more cytotoxic)",[10],47.7%
Cc1nc2n(c(=O)c1CCN1CCC(c3noc4cc(F)ccc34)CC1)CCCC2,max response,[4],9.32% (inactive)
same,"cell viability, % of control (lower = more cytotoxic)",[10],80.6%
CCC[C@@H]1C[C@@H](C(=O)N[C@@H]([C@H]2O[C@H](SC)[C@H](O)[C@@H](O)[C@H]2O)[C@@H](C)O)N(C)C1,max response,[4],-9.02% (inactive)
same,"parasite growth, % of DMSO control",[7],28.5%
same,"parasite growth remaining, % of DMSO control (lower = more inhibition)",[8],50.3%
same,"parasite growth, % of control (lower = inhibition)",[11],67.1%
same,"growth, % of control",[9],66.3%
same,"cell viability, % of control (lower = more cytotoxic)",[10],191%
O=C(O)c1cccc(-c2noc(-c3ccccc3F)n2)c1,max response,[4],-7.05% (inactive)
same,"parasite growth, % of DMSO control",[7],93.9%
same,"parasite growth remaining, % of DMSO control (lower = more inhibition)",[8],96.1%
same,"parasite growth, % of control (lower = inhibition)",[11],41.6%
same,"growth, % of control",[9],99.8%
same,"cell viability, % of control (lower = more cytotoxic)",[10],41.1%
CCCCCCCCCCCCCCCCCCCCCCO,max response,[4],23% (inactive)
same,"parasite growth, % of DMSO control",[7],94.9%
same,"parasite growth remaining, % of DMSO control (lower = more inhibition)",[8],124%
same,"parasite growth, % of control (lower = inhibition)",[11],137%
same,"growth, % of control",[9],105%
same,"cell viability, % of control (lower = more cytotoxic)",[10],148%
Cc1c(C(=O)NN2CCCCC2)nn(-c2ccc(Cl)cc2Cl)c1-c1ccc(Cl)cc1,max response,[4],2.34% (inactive)
same,"parasite growth, % of DMSO control",[7],6.76%
same,"parasite growth remaining, % of DMSO control (lower = more inhibition)",[8],8.4%
same,"parasite growth, % of control (lower = inhibition)",[11],17.7%
same,"growth, % of control",[9],8.97%
same,"cell viability, % of control (lower = more cytotoxic)",[10],24.4%
COC(=O)[C@H](Cc1ccccc1)NC(=O)[C@@H](N)CC(=O)O (H-Asp-Phe-OMe),Potency,[1],inactive
same,outcome,[2],inactive
same,max response,[3],-13.7% (inactive) and 2.98% (inactive)
same,max response,[4],15.3% (inactive) and 2.54% (inactive)
same,max response,[5],-2.43% (inactive) and -2.64% (inactive)
same,Potency,[6],inactive
same,"parasite growth, % of DMSO control",[7],88.6%
same,"parasite growth remaining, % of DMSO control (lower = more inhibition)",[8],22.1%
same,"growth, % of control",[9],107%
same,"cell viability, % of control (lower = more cytotoxic)",[10],280%
C[C@H](Cc1ccc(O)c(O)c1)[C@@H](C)Cc1ccc(O)c(O)c1,outcome,[12],inactive
same,Potency,[13],inactive
same,outcome,[14],inactive
same,outcome,[15],inactive
same,max response,[4],4.03% (inactive)
same,"parasite growth, % of DMSO control",[7],15.1%
same,"parasite growth remaining, % of DMSO control (lower = more inhibition)",[8],17.2%
same,"parasite growth, % of control (lower = inhibition)",[11],16.4%
same,"growth, % of control",[9],20.7%
same,"cell viability, % of control (lower = more cytotoxic)",[10],7.79%
O=P(O)(O)C(O)(Cn1ccnc1)P(=O)(O)O,max response,[4],13.2% (inactive)
same,"cell viability, % of control (lower = more cytotoxic)",[10],109% [at 23.2 µM]
